# Several values for one entry are separate records, joined by “and”; a condition that tells them apart may be missing. Equal values may be shown once. Results filed as inconclusive are left out. Where a call stands in place of a potency, no number is given. More than one record can exist for a structure, and the calls need not agree. Activity calls are given as the source filed them. Unless noted, calls follow the shape of the dose curve; as a rule, active = well fitted curve in the direction sought with a large enough effect in the repeat runs; inconclusive = weak or mixed curves; inactive = no such curve, though single readings can be large; an effect the other way counts as inactive or inconclusive.
# Columns and labels:
# [1] = target: Acetylcholinesterase (Homo sapiens) (UniProt P22303); test: Acetylcholinesterase (AChE) small molecule antagonists: enzyme-based qHTS assay (AID 1347397; calls by dose curve; also: nearly all actives have a fitted effect of over 55% in size; also: potency is read from the fitted curve at half-maximal effect); conditions: Potency: AChE enzyme activity inhibition
# Chain of Acetylcholinesterase (Homo sapiens) (P22303 whole entry, looked up): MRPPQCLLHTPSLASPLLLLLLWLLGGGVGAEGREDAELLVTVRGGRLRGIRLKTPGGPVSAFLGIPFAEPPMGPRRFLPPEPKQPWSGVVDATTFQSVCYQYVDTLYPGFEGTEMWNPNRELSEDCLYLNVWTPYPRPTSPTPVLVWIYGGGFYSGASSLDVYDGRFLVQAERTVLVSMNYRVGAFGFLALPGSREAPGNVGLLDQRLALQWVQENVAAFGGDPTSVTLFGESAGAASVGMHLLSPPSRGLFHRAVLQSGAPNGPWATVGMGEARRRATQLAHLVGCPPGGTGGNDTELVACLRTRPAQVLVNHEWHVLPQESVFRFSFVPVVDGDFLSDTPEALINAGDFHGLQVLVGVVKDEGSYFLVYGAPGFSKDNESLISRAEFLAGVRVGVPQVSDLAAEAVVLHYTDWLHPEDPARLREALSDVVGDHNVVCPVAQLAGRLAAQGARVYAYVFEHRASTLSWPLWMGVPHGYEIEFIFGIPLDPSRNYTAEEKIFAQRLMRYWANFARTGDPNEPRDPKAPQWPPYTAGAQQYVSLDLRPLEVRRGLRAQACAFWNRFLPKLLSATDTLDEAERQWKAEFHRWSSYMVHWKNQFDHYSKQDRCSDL
# In short: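 Colorimetric DTNB read-out of thiocholine released from acetylthiocholine by recombinant human AChE (50 mU/mL as dispensed). Compounds were preincubated 30 min at RT before substrate/DTNB addition, with a 10 min RT reaction.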
# [2] = target: Acetylcholinesterase (Homo sapiens) (UniProt P22303); test: Acetylcholinesterase (AChE) small molecule antagonists: enzyme-based qHTS assay with human liver microsomes (AID 1347399; calls by dose curve; also: nearly all actives have a fitted effect of over 60% in size); conditions: Potency: qHTS inhibition
# In short: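 Recombinant human AChE (50 mU/mL in the enzyme mix) and human liver microsomes (0.25 mg/mL final) were preincubated with compound and NADPH (0.25 mg/mL final) for 30 min at 37 C. Acetylthiocholine/DTNB was then added; thiocholine was read colorimetrically after 10 min at room temperature.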
# [3] = target: Cytochrome P450 2D6 (Homo sapiens) (UniProt P10635); test: Cytochrome P450 Family 2 Subfamily D Member 6 (CYP2D6) small molecule antagonists: luciferase reporter qHTS assay (AID 1671196); also: nearly all actives have a fitted effect of over 50% in size; also: potency is read from the fitted curve at half-maximal effect
# Chain of Cytochrome P450 2D6 (Homo sapiens) (P10635 whole entry, looked up): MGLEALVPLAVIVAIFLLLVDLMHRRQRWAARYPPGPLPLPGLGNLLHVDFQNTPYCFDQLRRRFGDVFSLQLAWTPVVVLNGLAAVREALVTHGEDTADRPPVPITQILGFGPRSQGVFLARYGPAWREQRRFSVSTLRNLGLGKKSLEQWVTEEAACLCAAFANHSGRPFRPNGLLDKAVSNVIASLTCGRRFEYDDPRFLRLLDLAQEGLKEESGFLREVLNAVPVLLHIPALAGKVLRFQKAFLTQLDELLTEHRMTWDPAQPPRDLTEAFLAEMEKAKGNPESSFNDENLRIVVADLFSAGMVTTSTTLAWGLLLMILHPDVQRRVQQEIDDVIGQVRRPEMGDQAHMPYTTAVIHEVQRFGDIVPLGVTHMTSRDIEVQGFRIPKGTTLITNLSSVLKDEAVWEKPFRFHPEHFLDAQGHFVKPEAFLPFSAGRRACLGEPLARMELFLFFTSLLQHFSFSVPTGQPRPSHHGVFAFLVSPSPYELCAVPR
# In short: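 CYP2D6 activity was followed as luminescence from its luciferin product after a 1 h NADPH-driven reaction at room temperature. Enzyme-substrate mix and compound were pre-incubated for 10 min, and the signal was read 20 min after adding detection reagent.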
# [4] = target: Cytochrome P450 2C19 (Homo sapiens) (UniProt P33261); test: Cytochrome P450 Family 2 Subfamily C Member 19 (CYP2C19) small molecule antagonists: luciferase reporter qHTS assay (AID 1671197); also: nearly all actives have a fitted effect of over 65% in size; also: potency is read from the fitted curve at half-maximal effect
# Chain of Cytochrome P450 2C19 (Homo sapiens) (P33261 whole entry, looked up): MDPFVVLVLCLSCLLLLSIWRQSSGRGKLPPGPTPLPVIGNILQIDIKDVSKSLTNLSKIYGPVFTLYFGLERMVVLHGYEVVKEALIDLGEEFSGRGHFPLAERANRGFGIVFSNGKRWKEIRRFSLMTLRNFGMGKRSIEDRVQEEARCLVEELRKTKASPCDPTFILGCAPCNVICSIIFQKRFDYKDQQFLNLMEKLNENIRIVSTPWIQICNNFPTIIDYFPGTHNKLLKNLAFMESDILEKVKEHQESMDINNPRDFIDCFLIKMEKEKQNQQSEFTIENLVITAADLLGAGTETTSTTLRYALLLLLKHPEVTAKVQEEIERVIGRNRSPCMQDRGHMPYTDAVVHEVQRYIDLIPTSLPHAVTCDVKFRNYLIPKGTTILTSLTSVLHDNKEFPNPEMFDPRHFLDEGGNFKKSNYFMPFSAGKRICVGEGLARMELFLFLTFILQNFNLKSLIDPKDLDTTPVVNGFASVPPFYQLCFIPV
# In short: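 Light output is proportional to CYP2C19 activity: proluciferin substrate is converted to luciferin, then detected by a luciferin detection reagent that also stops the 1 h, 37C NADPH-driven reaction. Ketoconazole serves as positive control.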
# [5] = target: Cytochrome P450 2C9 (Homo sapiens) (UniProt P11712); test: Cytochrome P450 Family 2 Subfamily C Member 9 (CYP2C9) small molecule antagonists: luciferase reporter qHTS assay (AID 1671198); also: nearly all actives have a fitted effect of over 50% in size; also: potency is read from the fitted curve at half-maximal effect
# Chain of Cytochrome P450 2C9 (Homo sapiens) (P11712 whole entry, looked up): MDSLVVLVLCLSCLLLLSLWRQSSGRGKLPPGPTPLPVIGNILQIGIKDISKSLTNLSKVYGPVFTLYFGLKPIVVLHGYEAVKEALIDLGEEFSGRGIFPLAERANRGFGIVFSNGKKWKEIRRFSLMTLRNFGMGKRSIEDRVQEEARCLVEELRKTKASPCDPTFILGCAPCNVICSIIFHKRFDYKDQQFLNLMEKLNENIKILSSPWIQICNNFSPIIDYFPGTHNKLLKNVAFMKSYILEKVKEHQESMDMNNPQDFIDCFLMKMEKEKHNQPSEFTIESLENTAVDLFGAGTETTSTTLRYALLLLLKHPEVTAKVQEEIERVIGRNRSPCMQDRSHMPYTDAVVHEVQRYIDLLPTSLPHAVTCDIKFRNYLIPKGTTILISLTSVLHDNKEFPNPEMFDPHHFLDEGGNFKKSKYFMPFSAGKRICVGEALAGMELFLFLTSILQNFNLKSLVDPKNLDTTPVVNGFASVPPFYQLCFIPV
# In short: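 P450-Glo proluciferin substrate with CYP2C9 enzyme; 10 min RT preincubation, then NADPH regeneration 1 h at 37C; luciferin detection reagent 20 min RT, luminescence in relative luminescence units.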
# [6] = target: Cytochrome P450 1A2 (Homo sapiens) (UniProt P05177); test: Cytochrome P450 Family 1 Subfamily A Member 2 (CYP1A2) small molecule antagonists: luciferase reporter qHTS assay (AID 1671199); also: nearly all actives have a fitted effect of over 50% in size; also: potency is read from the fitted curve at half-maximal effect
# Chain of Cytochrome P450 1A2 (Homo sapiens) (P05177 whole entry, looked up): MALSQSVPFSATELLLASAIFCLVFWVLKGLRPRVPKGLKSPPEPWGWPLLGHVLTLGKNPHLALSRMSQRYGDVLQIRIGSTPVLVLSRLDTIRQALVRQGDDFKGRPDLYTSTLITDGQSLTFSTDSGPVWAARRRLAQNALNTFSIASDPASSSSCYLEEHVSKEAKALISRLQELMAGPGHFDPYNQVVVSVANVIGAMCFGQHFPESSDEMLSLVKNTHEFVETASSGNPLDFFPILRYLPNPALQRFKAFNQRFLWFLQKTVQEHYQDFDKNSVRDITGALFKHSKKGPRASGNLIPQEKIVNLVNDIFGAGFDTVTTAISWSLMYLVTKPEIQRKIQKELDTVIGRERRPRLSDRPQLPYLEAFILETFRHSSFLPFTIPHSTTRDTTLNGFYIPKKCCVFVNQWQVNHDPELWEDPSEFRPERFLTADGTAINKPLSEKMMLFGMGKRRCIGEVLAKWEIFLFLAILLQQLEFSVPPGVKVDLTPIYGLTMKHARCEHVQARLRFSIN
# In short: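 Luminescence from luciferin formed by CYP1A2 from a proluciferin substrate, read 20 min after detection reagent. Compound was pre-incubated 10 min with enzyme-substrate, and reaction started with NADPH regeneration solution for 1 h at room temperature; furafylline control.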
# [7] = target: Voltage-gated inwardly rectifying potassium channel KCNH2 (Homo sapiens) (UniProt Q12809); test: Human Ether-a-go-go-Related Gene (hERG) channel small molecule antagonists: fluorescence cell-based qHTS assay (AID 1671200); also: nearly all actives have a fitted effect of over 50% in size; also: potency is read from the fitted curve at half-maximal effect
# Chain of Voltage-gated inwardly rectifying potassium channel KCNH2 (Homo sapiens) (Q12809 whole entry, looked up): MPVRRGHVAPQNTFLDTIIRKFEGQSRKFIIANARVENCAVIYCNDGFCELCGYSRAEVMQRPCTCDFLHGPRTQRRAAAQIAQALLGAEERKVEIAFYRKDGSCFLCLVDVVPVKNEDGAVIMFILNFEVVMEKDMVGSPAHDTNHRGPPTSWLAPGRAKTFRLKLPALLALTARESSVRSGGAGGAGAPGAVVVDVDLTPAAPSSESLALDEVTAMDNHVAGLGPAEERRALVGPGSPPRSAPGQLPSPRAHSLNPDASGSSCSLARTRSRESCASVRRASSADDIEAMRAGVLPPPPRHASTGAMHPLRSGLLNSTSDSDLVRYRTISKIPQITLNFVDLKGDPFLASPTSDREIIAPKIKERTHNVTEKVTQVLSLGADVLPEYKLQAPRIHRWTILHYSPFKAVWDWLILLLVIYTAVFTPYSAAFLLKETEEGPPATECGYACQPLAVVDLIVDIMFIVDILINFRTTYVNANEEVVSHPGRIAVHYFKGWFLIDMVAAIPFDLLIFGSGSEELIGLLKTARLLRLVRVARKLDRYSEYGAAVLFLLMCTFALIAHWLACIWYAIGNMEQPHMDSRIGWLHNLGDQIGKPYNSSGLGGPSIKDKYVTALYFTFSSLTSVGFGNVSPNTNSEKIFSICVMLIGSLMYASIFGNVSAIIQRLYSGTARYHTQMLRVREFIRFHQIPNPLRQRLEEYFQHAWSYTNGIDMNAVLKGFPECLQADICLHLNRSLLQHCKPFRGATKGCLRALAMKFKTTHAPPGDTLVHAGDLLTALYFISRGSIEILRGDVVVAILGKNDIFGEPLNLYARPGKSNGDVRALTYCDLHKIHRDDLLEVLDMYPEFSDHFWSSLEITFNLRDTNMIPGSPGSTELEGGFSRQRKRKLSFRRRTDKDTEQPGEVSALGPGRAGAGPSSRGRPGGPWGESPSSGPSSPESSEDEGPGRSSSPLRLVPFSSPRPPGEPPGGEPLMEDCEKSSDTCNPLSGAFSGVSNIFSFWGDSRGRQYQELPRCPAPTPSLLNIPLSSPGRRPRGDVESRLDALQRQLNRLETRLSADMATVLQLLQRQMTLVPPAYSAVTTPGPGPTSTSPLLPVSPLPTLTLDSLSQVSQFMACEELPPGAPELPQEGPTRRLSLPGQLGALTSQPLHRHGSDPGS
# In short: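 Read-out: thallium influx as a surrogate for potassium, tracked as fluorescence (480 nm ex/540 nm em) every second for 2 min after Stimulus Buffer addition in dye-loaded hERG-U2OS cells.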
# [8] = target: Cytochrome P450 3A4 (Homo sapiens) (UniProt P08684); test: Cytochrome P450 Family 3 Subfamily A Member 4 (CYP3A4) small molecule antagonists: luciferase reporter qHTS assay (AID 1671201); also: nearly all actives have a fitted effect of over 50% in size; also: potency is read from the fitted curve at half-maximal effect
# Chain of Cytochrome P450 3A4 (Homo sapiens) (P08684 whole entry, looked up): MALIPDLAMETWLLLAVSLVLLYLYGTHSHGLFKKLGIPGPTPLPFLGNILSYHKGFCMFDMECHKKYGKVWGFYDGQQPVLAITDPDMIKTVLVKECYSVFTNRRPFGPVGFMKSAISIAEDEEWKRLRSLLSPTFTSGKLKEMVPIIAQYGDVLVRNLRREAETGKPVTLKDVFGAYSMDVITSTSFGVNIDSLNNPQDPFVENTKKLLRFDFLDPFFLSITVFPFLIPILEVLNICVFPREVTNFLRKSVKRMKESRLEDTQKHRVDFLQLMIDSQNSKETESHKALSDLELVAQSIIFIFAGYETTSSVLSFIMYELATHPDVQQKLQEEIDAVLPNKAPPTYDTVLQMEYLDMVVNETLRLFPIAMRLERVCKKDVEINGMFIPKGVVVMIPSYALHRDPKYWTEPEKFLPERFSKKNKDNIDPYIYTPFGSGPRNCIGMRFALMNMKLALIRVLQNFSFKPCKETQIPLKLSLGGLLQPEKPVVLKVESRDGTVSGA
# In short: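 Luminescent readout (RLU) proportional to CYP3A4 activity, from luciferin generated off a proluciferin substrate. Enzyme–substrate mix plus compound 10 min at room temp, NADPH regeneration 1 h, detection reagent 20 min.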
# [9] = target: Acetylcholinesterase (Homo sapiens) (UniProt P22303); test: Acetylcholinesterase (AChE) small molecule antagonists: fluorescence cell-based qHTS assay (AID 1347398; calls by dose curve; also: nearly all actives have a fitted effect of over 50% in size; also: potency is read from the fitted curve at half-maximal effect); conditions: Potency: AChE activity
# In short: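 SH-SY5Y, 2,000 cells/well, attached overnight; cmpd 30 min 37 C; acetylthiocholine/Thiolite Green cocktail 40 min RT; fluorescence Ex/Em 490/520 nm.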
Structure (SMILES),Potency [1],Potency [2],Potency [3],Potency [4],Potency [5],Potency [6],Potency [7],Potency [8],Potency [9]
[Cl][Hg][c]1ccccc1,inactive,inactive,0.796 µM (active),5.03 µM (active),3.99 µM (active),28.3 µM (active),17.4 µM (active),8.94 µM (active),–
CC1(C)C(C=C(Cl)Cl)C1C(=O)OC(C#N)c1ccc(F)c(Oc2ccccc2)c1 (centres undefined),inactive,–,28.3 µM (active),10 µM (active),3.17 µM (active),inactive,inactive,inactive,inactive
O=C(O)[C@H](O)[C@@H](O)C(=O)O,inactive,–,–,–,–,–,inactive,–,inactive
CC(C)=CC1C(C(=O)OC(C#N)c2cccc(Oc3ccccc3)c2)C1(C)C (centres undefined),inactive,–,–,31.7 µM (active),10 µM (active),–,inactive,inactive,inactive
CC#C[C@]1(O)CC[C@H]2[C@@H]3C[C@H](C)C4=CC(=O)CC[C@]4(C)[C@H]3CC[C@@]21C,inactive,–,inactive,9.77 µM (active),17.4 µM (active),–,inactive,–,inactive
S=C=Nc1ccccc1,inactive,–,73.3 µM (active),36.7 µM (active),65.3 µM (active),32.7 µM (active),inactive,32.7 µM (active),inactive
COP(=S)(NC(C)C)Oc1ccc(C)cc1[N+](=O)[O-] (centres undefined),inactive,–,44.8 µM (active),0.283 µM (active),2.52 µM (active),–,inactive,0.633 µM (active),inactive
CC[C@H](C)[C@H]1O[C@]2(C=C[C@@H]1C)C[C@@H]1C[C@@H](C/C=C(\C)[C@@H](O[C@H]3C[C@H](OC)[C@@H](O[C@H]4C[C@H](OC)[C@@H](NC)[C@H](C)O4)[C@H](C)O3)[C@@H](C)/C=C/C=C3\CO[C@@H]4[C@H](O)C(C)=C[C@@H](C(=O)O1)[C@]34O)O2,inactive,–,63.3 µM (active),35.6 µM (active),35.6 µM (active),35.6 µM (active),inactive,1.59 µM (active),inactive
CCN(CC)C(=S)S,inactive,–,inactive,71.6 µM (active) and 50 µM (active) and inactive,62.9 µM (active) and 31.7 µM (active),–,inactive,–,inactive
O=[N+]([O-])C(Br)Br,inactive,–,inactive,inactive,inactive,inactive,inactive,inactive,inactive
Nc1c(Cl)c(Cl)c(Cl)c(Cl)c1Cl,inactive,–,–,inactive,inactive,–,inactive,–,inactive
N#Cc1c2ccccc2cc2ccccc12,inactive,–,inactive,inactive,–,0.2 µM (active),inactive,inactive,inactive
CC(C)N(C(=O)CCl)c1ccccc1,inactive,–,inactive,39.9 µM (active),–,inactive,inactive,inactive,20 µM (active)
CCC1COC(Cn2cncn2)(c2ccc(Cl)cc2Cl)O1 (centres undefined),inactive,–,–,0.317 µM (active),6.33 µM (active),28.3 µM (active),inactive,0.0894 µM (active),inactive
OCC(Br)CBr (centres undefined),inactive,–,–,inactive,inactive,–,inactive,inactive,inactive
C[C@@H]1CC2=CC(=O)CC[C@@H]2[C@H]2CC[C@@]3(C)[C@@H](CC[C@]3(C)O)[C@@H]21,inactive,–,inactive,8.71 µM (active),–,inactive,inactive,–,inactive
FC(F)C(F)(F)OCC(Cn1cncn1)c1ccc(Cl)cc1Cl (centres undefined),inactive,–,11.2 µM (active),0.0199 µM (active),1.77 µM (active),–,inactive,0.223 µM (active),inactive
Nc1ccc(Cl)cc1C(=O)c1ccccc1F,inactive,–,inactive,11 µM (active),17.4 µM (active),–,inactive,inactive,inactive
COc1ccc2c3c1O[C@H]1[C@H](O)CC[C@H]4[C@@H](C2)N(C)CC[C@@]341,inactive,–,inactive,inactive,–,–,inactive,–,inactive
Cc1cc(C2CC2)nc(Nc2ccccc2)n1,inactive,–,–,39.9 µM (active),63.3 µM (active),2.52 µM (active),inactive,inactive,inactive
CC(C)Br,inactive,–,inactive,35.7 µM (active),40 µM (active),–,inactive,inactive,inactive
CCOC(=O)CCN(SN(C)C(=O)Oc1cccc2c1OC(C)(C)C2)C(C)C,0.1 µM (active),–,–,17.8 µM (active),12.6 µM (active),–,–,10 µM (active),0.1 µM (active)
Cc1ccccc1OP(=O)(Oc1ccccc1C)Oc1ccccc1C,inactive,–,–,1.6 µM (active),5.66 µM (active),–,–,inactive,inactive
CN1[C@@H]2CC[C@H]1CC(O)C2 (some centres undefined),inactive,–,inactive,–,inactive,inactive,inactive,inactive,inactive
CCC(C)c1cccc(C(C)CC)c1O (centres undefined),inactive,–,inactive,inactive,15.9 µM (active),22.4 µM (active),inactive,28.3 µM (active),inactive

# From PubChem BioAssay (Tox21)
